SMILES strings stand for the structures. Values joined by “and” are separate entries in the source; they are usually repeats but may differ in a detail not shown here. Equal values may be shown once. Compounds without any hit were thinned out: in the full panel of roughly 79,000, 15% have a hit. Unmarked numbers belong to inactive results. Active and inactive are the calls of the source. No stated cut-off is given here; in the data, active means growth inhibition above about 70%; inactive means the rest.

A short description of the first assay: NCI Yeast Anticancer Drug Screen. Data for the rad50 strain (AID 155).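 Further: 0% = growth of vehicle-only cultures of the same strain.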 To be noted: S. cerevisiae rad50 strain growth inhibition, active compounds read high; at 50.0 µM unless noted. As to the method:
Growth inhibition of yeast strains with defined genetic alterations is measured as a screen for potential anti-cancer activity. Selected strains with alterations in DNA damage repair or cell cycle control were exposed to compounds and growth inhibition was measured relative to vehicle treated controls. The strain used in this assay is rad50
For the compound `CN(C)c1ccc(/C=C/C=C2\C=Cc3ccccc32)cc1`, the growth inhibition was 0.55%.
On the same count and under the same terms, then `COc1cc(N=C=S)ccc1NC(=O)c1cc(Br)cc(Br)c1O`, with 55.9%; and `CCOC(=O)[C@]12C3C=CC(C3)C1C(=O)C1OC12` (stereo not given in full), with -29%; and `COC(C(=O)Nc1ccc(C)cc1)(c1ccccc1)c1ccccc1`, with 7.4%.
`CCN1CCCC(C(=O)O)(c2ccccc2)CC1` (stereo not given): the growth inhibition is 1.75%.
The same measure, in the same setting: then `OCCN(CCO)c1ncnc2c1sc(=S)n2-c1ccccc1`, with -0.05%; and `O=S1(=O)CS/C(=N\C(=S)N(c2ccccc2)c2ccccc2)N1c1ccccc1`, with 32.5%.
In the case of `[O-][N+](=Nc1ccc2c(c1)Cc1ccccc1-2)c1ccc2c(c1)Cc1ccccc1-2`, the growth inhibition was 25.7%.
Turning to `COc1ccc2c3c(ccc2c1)[C@@H]1C/C(=C(\OC(C)=O)C(F)(F)F)C(=O)[C@@]1(C)CC3`, the growth inhibition is -0.85%.
On the same count and under the same terms, next, `O=C1c2c(O)ccc(O)c2C(=O)c2c(NCCNCCO)ccc(NCCNCCO)c21`: 61.9% and 31.9%.
Turning to `CC(=O)O[C@H]1[C@@H](OC(C)=O)C(C)(C)/C=C/[C@H](C)C(=O)[C@@]2(OC(C)=O)C[C@@](C)(OC(C)=O)[C@H](OC(C)=O)[C@@H]2[C@H]2OC(=O)CC[C@@]2(OC(=O)c2ccccc2)[C@@H]1OCC(C)C`, the growth inhibition is 3.85%.
As for `O=C(Nc1ccc(F)cc1)c1ccc([N+](=O)[O-])cc1`, the growth inhibition was 0.5%.
`CC1(C)OC(=O)N=C1c1ccccc1Cl`: the growth inhibition is -18.1%.
With `CCOC(=O)c1cccc(N)c1C(=O)OCCN(CC)CC`, the growth inhibition is 1.65%.
In the case of `COc1ccc(C2CC(=O)N(c3ncccn3)C(=O)C2)cc1`, the growth inhibition was 14.5%.
On to `Cn1c(-c2csc(-c3ccc(Cl)cc3)n2)n[nH]c1=S`, for which the growth inhibition is 5.65%.
Still for that read-out and setting: next, `Clc1cccc(Cl)c1C1SCc2nc3cc4ccccc4cc3n21` (stereo not given): -1.8%.
On to `CC(C)(C)OC(=O)NCC(=O)OC/C=C/c1ccccc1`, for which the growth inhibition was -2.7%.
The same measure, in the same setting: next, `O=C(/C=C/c1ccc(-c2ccccc2)cc1)c1ccccc1`: -16.7%; `COC(=O)/C(=C(\C)NC(C)=O)c1c(C(=O)OC)[nH]c2ccccc12`: -6.85%; `O=c1c2cc(Cl)ccc2c2ccc(Cl)cc2c(=O)n1-c1ccc2c(c1)Cc1ccccc1-2`: 1.65%.
Regarding `CCCCCCC(/C=N/NC(=O)CCCCCCCCC(=O)N/N=C/C(=C/c1ccccc1)CCCCCC)=C\c1ccccc1`, the growth inhibition was 11.4%.
With `CN1c2ccccc2C(=O)N2C(=O)CCC21C` (stereo not given), the growth inhibition is -38.9%.
The same measure, in the same setting: then `COc1ccc(NC(=O)CC/C(CC(=O)c2ccco2)=N/NC(=O)C(N)=O)cc1`, with -4%; and `O=C(Oc1cccc(O)c1)c1ccccc1`, with -7.25%; and `[N-]=[N+]=NC1(N=[N+]=[N-])C(=O)Nc2ccccc2C1=O` (stereo not given), with 15.5%.
Same read-out and setting: next, `O=C(/C=C/c1ccccc1)c1ccccc1`: -1.8% and -29.8%.
Same read-out and setting: then `COc1ccc(/C(C)=C\C(=O)O)c(O)c1OC`, with 5.9%; and `CC(C)C(=O)NS(=O)(=O)c1ccccc1`, with -14.6%; and `CC1CC(=O)c2c(ccc3c2C(=O)c2cccc(O)c2C3=O)C1` (stereo not given), with -3.55%.
With `OC1CN(c2ccc(Br)cc2)CC(O)CN(c2ccc(Br)cc2)C1` (stereo not given), the growth inhibition is 98.7% (active).
The same measure, in the same setting: next, `NNC(=S)N/N=C/c1ccc([N+](=O)[O-])s1`: 9.2%; `C1CSCCSCCS1`: 11.6%.
As to `CCC[n+]1nc2ccccc2c(=Nc2ccccc2[N+](=O)[O-])[n-]1`, the growth inhibition is 8.65%.
`Cc1cc(C(=O)O)c(C(=O)O)c(Cl)n1`: the growth inhibition was -9.15%.
Regarding `CCOC(=O)Nc1ccc(F)cc1C`, the growth inhibition is 14.8%.
The same measure, in the same setting: then `C/C(N)=N\O`, with 20.1%; and `OC(COc1cccc(C(F)(F)F)c1)CN1CCN(c2cccc(F)c2)CC1` (stereo not given), with 98.7% (active).

Staying with this assay, now noted: S. cerevisiae rad50 strain growth inhibition; at 5.0 µM (retest, dose inferred, filed as 0.5); active compounds read high.
Regarding `N#CC(c1ccccc1)c1cccc2ccccc12` (stereo not given), the growth inhibition was 5%.

The assay is the same for the next values; noted with them: S. cerevisiae rad50 strain growth inhibition; at 50.0 µM (retest, dose inferred, filed as 5.0); active compounds read high.
For `N#CC(c1ccccc1)c1cccc2ccccc12` (stereo not given), the growth inhibition is 68%.

These data come from PubChem BioAssay (NCI).
